HCV inh: inhibitors of hepatitis C virus infection. Huh7.5.1 HCVcc-Cre infection, luciferase reporter, 44 h. Potency, µM (highest dose often 41.8 µM), inactives show at the top dose activity change, negative = inhibition, usual class: inhibitors. hit rate 3.4% among 340,000. AID 651820; active = well fitted inhibition curve with a large enough effect; inconclusive = small, poorly fitted or top-dose-only effect, or another doubt; inactive = no such curve, though single readings can be large or run the other way; also: potency is read from the fitted curve at half-maximal effect; % is scaled to controls: 0 for no effect and ±100 for the full control effect
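Cells seeded at 1,000/well and cultured 4 h, then compounds added followed by HCVcc-Cre virus (~0.5 moi). After 44 h further culture, luciferase substrate was added, plates held 15 min at room temperature, and luminescence read for 15 sec.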
SARS PLP yeast: SARS-CoV PLP inhibition in yeast; hit rate 0.19% among 330,000; S. cerevisiae expressing SARS-CoV PLpro, growth rescue; Potency, µM (series often up to 32.9 µM), for inactives: top-dose activity, positive = growth rescue, most hits filed as activators; calls by dose curve; also: potency is read from the fitted curve at half-maximal effect; 0% is about no effect; nearly all actives have a fitted effect of over 55% in size
FMDV antiviral: blocks foot and mouth disease virus | FMDV antiviral cell-based qHTS | Potency, µM (series often up to 57.9 µM), without a hit: at the highest dose activity change, negative = inhibition, hits mostly inhibitors | hit rate 1.2% among 410,000 | AID 1159524; calls by dose curve; tested in HEK293T cells; also: read-out not given here; potency is read from the fitted curve at half-maximal effect; % is scaled to controls: 0 for no effect and ±100 for the full control effect; nearly all actives have a fitted effect of over 45% in size
Lassa entry inh: blocks Lassa virus binding to or entry into cells; Potency, µM (titrated, usually from 37.9 µM), for the others: at the top dose activity change, negative = inhibition, actives largely listed as inhibitors; Lassa virus pseudotype entry inhibition, cell reporter; AID 540256; hit rate 1.2% among 300,000; calls by dose curve; tested in HEK293 cells; also: potency is read from the fitted curve at half-maximal effect; % is scaled to controls: 0 for no effect and ±100 for the full control effect; nearly all actives have a fitted effect of over 50% in size
HCMV inh: human cytomegalovirus inhibition | HFF cells, HCMV-luciferase reporter, 72 h; stronger effect = lower value | activity change, negative = inhibition, % at 57.5 µM | hit rate 4.5% among 410,000 | AID 1259415; in the data active = activity change below about -60%; inconclusive = no clear call, values can overlap the other calls; inactive = above about -39%; also: % is scaled to controls: 0 for no effect and ±100 for the full control effect
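Two compound doses tested in HFFs infected with HCMV-luciferase, MOI 1 PFU/cell, 72 h at 37C. Lysate luminescence read with OneGlo; data normalized against buffer-only and 10uM Salinomycin inhibitor controls.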
MARV entry inh: Marburg virus entry inhibition; Marburg virus pseudotyped entry inhibition, cell reporter; Potency, µM (top dose mostly 37.8 µM), for inactives: top-dose activity change, negative = inhibition, actives largely listed as inhibitors; hit rate 1.8% among 300,000; calls by dose curve; tested in HEK293 cells; also: potency is read from the fitted curve at half-maximal effect; % is scaled to controls: 0 for no effect and ±100 for the full control effect
* hit, by the source's call; ? = inconclusive; / = not tested or not shown; + = active, no number; ! = a repeat was not active; [ ] = remark or other dose. This is a sample that favours compounds with a hit; in the whole collection about 8% have one here.

SMILES | HCV inh | SARS PLP yeast | FMDV antiviral | Lassa entry inh | HCMV inh | MARV entry inh
COc1ccc(S(=O)(=O)Nc2ccccc2C(=O)NC2CC2)cc1NC(C)=O | 0.7% | 1.8% | 7.7% | / | 31.0 | /
Cc1cccc(NS(=O)(=O)c2cc(C(=O)OCC(=O)Nc3cc(C)on3)ccc2C)c1 | -7.9% | -4.0% | 33.3% | ? | 69.3 | ?
CCn1c(=N)n(CC(=O)c2ccc(Cl)c(Cl)c2)c2ccccc21 | ? | 0.7% | 23.9% | ? | 98.1 | ?
COc1ccc(N2CCN(CCCNC(=O)c3cc(Nc4ccc(OC)cc4OC)nc4ccccc34)CC2)cc1 | / | / | 22.4µM* | ? | -38.3 | /
Cn1c(-c2ccc(-c3ccccc3)cc2)c[nH]c1=S | 5.01µM* | ? | 19.6% | ? | ? | ?
Nc1cc2sc(-c3ccc(C(=O)O)cc3)nc2cc1Cl | 37.9% | -15.9% | -59.6% | 13µM* | 2.4 | 13µM*
Cc1nnc(SCc2cc(=O)n3c(C)cccc3n2)s1 | / | / | 12.8% | 11.9%[46.1 µM] | 118.3 | /
CC(=O)Nc1ccc(Oc2ccccc2)cc1 | 12.4% | 1.7% | -4.2% | / | -36.1 | /
Cc1ccc(Cl)cc1N1CCN(C(=O)CCn2c(=O)c3cccn3c3cccnc32)CC1 | / | / | ? | 0.0%[46.1 µM] | -3.2 | /
CCc1ccc2nc(N3CCC(C(=O)N4CCC5(CC4)OCCO5)CC3)sc2c1 | 11.2µM* | -5.0% | -11.3% | -26.4%[46.1 µM] | ? | -25.8%[46.1 µM]
Cc1ccc(-c2[nH]ncc2C(=O)c2cccc(F)c2)c(O)c1 | ? | 0.6% | -2.2% | 3.6% | -74.6* | -3.1%
Cc1c(C(=O)O)c(C(=O)O)c2n1CCS2 | 7.0% | 0.9% | -15.7% | 9.5%[46.1 µM] | ? | 8.2%[46.1 µM]
CCc1c(-c2ccccc2OC)ncn1Cc1cccc(-c2ccccc2)c1 | / | / | 0.0% | / | -98.5* | /
CN1CCCC1CCNC1C2CC3CC(C2)CC1C3 (stereo unspecified) | / | -3.9% | 10.2% | -50.4%[14.3 µM] | -39.1 | 13µM*
CCCc1c(-c2ccc(F)cc2F)ncn1Cc1cccc(-c2ccccc2)c1 | / | / | ? | / | -86.7* | /
COc1ccc(-n2c(=O)c(C)nc3cnc(Oc4ccccc4)nc32)cc1 | / | / | -9.1% | / | / | /
CCn1c2ccccc2c2cc(NC(=O)COc3ccccc3OC)ccc21 | ? | 0.7% | 0.0% | ? | -27.1 | ?
COc1cccc(CNc2ncnc3ccc(-c4c(C)noc4C)cc23)c1 | / | -4.8% | 0.0% | / | -34.0 | /
COc1ccc2c(c1)cc(C(=O)N[C@@H](CCSC)C(=O)N1CCC(C(=O)O)CC1)n2C | 10.6% | 6.1% | -1.7% | 1.5%[46.1 µM] | 57.9 | 18.7%[46.1 µM]
CCn1nc(C)c(NC(=O)c2ccc(Br)o2)c1C | 17.7% | 1.4% | 2.0% | -3.3% | ? | -4.1%
COc1cc(/C=C(/C)[N+](=O)[O-])ccc1OCc1ccccc1Cl | ? | -80.8% | 22.4µM* | ? | / | 6.51µM*
CCOc1ccc2nc(N3CCC(C(=O)N4CCC5(CC4)OCCO5)CC3)sc2c1 | ? | 2.2% | 22.3% | -1.9% | 32.7 | ?
O=C(CCCN1C(=O)/C(=C/c2ccc(F)cc2)SC1=S)NC1CCS(=O)(=O)C1 (stereo unspecified) | -7.0% | -0.7% | 2.4% | / | -72.3* | /
Cc1onc(-c2ccccc2)c1C(=O)NNC(=S)NC(=O)/C=C/c1cccs1 | ? | -16.2% | 0.0% | -21.2% | 2.1 | ?
CCOC(=O)C(=CNc1ccc2c(c1)CCN2C(C)=O)C(=O)OCC | ? | -1.1% | 32.2% | / | 8.1 | /
SMILES | HCV inh | SARS PLP yeast | FMDV antiviral | Lassa entry inh | HCMV inh | MARV entry inh
Cc1ccsc1C(=O)NNC(=O)c1cccc(S(=O)(=O)N2CCCC2)c1 | 4.6% | -4.5% | -2.2% | 18.8% | + | 7.4%
COc1cc(OC)cc(C(=O)NCCN2C(=O)S/C(=C\c3cccs3)C2=O)c1 | 8.91µM* | -3.6% | ? | / | -6.7 | /
CC1=C(C(=O)OCCc2ccccc2)C(c2ccsc2)NC(=O)N1C (stereo unspecified) | -19.4% | 22.2% | -19.9% | ? | -66.5* | -19.4%
COc1cc2oc3ccc(C#Cc4ccc(N)cc4)cc3c(=O)c2cc1OC | 12.6µM* | / | 7.4% | / | 64.5 | /
Cc1sc2ncnc(N3CCN(Cc4ccccc4)CC3)c2c1-c1ccc(F)cc1 | ? | -3.8% | ? | 3.2% | -10.4 | 6.2%[46.1 µM]
CCOc1c(Br)cc(C(N)=O)cc1OCc1ccccc1 | ? | 1.9% | 20.8% | 11.6µM* | -9.6 | ?
Cc1cc(NCCC(C)C)n2nc(C)c(-c3ccccc3)c2n1 | 8.91µM* | -57.1% | 0.7% | -6.1% | 12.0 | ?
N/C(Cc1nc(-c2ccc(Cl)cc2)cs1)=N\O | / | / | / | / | / | 6.0%
CCCc1ccc(-c2cc(C(=O)N3CCN(c4ccccn4)CC3)c3ccccc3n2)cc1 | ? | -0.5% | ? | / | -64.4* | /
COc1ccc(/C=C2/SC(=S)N(CCCC(=O)Nc3ccccc3C(=O)O)C2=O)cc1 | 27.6% | -14.3% | 8.91µM* | 2.82µM* | -34.0 | 7.94µM*
CC1CCN(c2nc(NCc3ccco3)nc(N)c2[N+](=O)[O-])CC1 | ? | -23.1% | ? | ? | -16.8 | -18.7%
Clc1ccc(Cn2ncc3c(N4CCCCC4)ncnc32)c(Cl)c1 | 4.7% | / | 28.2µM* | 3.2% | -21.1 | 1.9%
CCC(C)CN1C(=O)CSCC1(C)C(=O)Nc1ccc2c(c1)OCCO2 (stereo unspecified) | / | / | -7.6% | / | 12.2 | /
COc1ccc(OC)c(CC2C(=O)Nc3ccc(Br)cc32)c1 (stereo unspecified) | / | / | 12.6µM* | ? | -90.2* | ?
S=C(N/N=C/c1ccccc1Cl)Nc1ccccc1 | -5.3% | ? | 9.5% | ? | 6.0 | -19.4%
CCn1c(SCC(=O)N2CCCCCC2)nc2ccccc2c1=O | -16.2% | -5.8% | 3.0% | ? | -28.5 | ?
CCCSC1=C(C#N)C(c2ccccc2C)CC(=O)N1 (stereo unspecified) | -11.5% | 4.6% | ? | -14.9% | -99.3* | ?
Cc1ccc(/C([O-])=C(/C(=S)NCc2ccco2)[n+]2ccccc2)cc1 | / | -2.6% | / | / | / | /
CCCc1nc(SCC(=O)NNC(=O)c2ccc(OC)cc2)c2ccccc2n1 | -14.8% | 2.3% | -28.7% | / | ? | /
C=C(C)CNC(=S)N=Nc1c(O)[nH]c2ccc([N+](=O)[O-])cc12 | 25.1µM* | 2.1% | -18.0% | -23.6% | -15.3 | -15.8%[46.1 µM]
COC1=C(OC)CC2=C(CCN=C2/C(=N\O)C2CCC(OC)C(OC)C2)C1 (stereo unspecified) | / | / | / | / | / | -4.4%[46.1 µM]
CC(=O)/C(=C/Nc1ccc(Oc2ccccc2)cc1)c1ccccc1 | 4.6% | -5.7% | -1.4% | ? | -76.8* | 2.8%
CCC(C(=O)Nc1cc(Cl)c(OC)cc1OC)c1ccccc1 (stereo unspecified) | ? | -0.9% | -22.3% | ? | -17.8 | ?
COc1ccc(C(=O)Nc2ccc(-c3ccc(C)o3)cc2)cc1S(=O)(=O)N1CCOCC1 | 2.51µM* | 11.1% | 10µM* | 7.94µM* | -96.1* | 12.6µM*
O=C(Nc1ccccc1)c1ccc2c(c1)CCN2S(=O)(=O)c1ccccc1 | ? | -5.1% | 6.7% | / | 9.7 | /
COc1ccc(-c2nn(-c3ccccc3)cc2C(=O)NC(=S)NNC(=O)c2ccncc2)cc1 | -22.0% | 5.3% | 0.0% | / | -91.7* | /

Screening results (PubChem)
